Only some compounds are listed: those with a hit (about 2.6% of all), similar ones and a draw of the others.
TROY NFkB inh: inhibitors of TROY-dependent NF-kB signaling. Q293 LMP1-TROYcd NF-kB luciferase reporter, 4 h. inhibition, % at 10 µM. hit rate 0.98% among 360,000;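 active = compounds whose plate-normalised and pattern-corrected inhibition of the luciferase reporter signal at the single screening dose is 50% or more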
HSP90 refold inh: inhibitors of HSP90 luciferase refolding in rabbit reticulocyte lysate. luciferase refolding luminescence, 3 h. inhibition, % at 5.6 µM. hit rate 0.91% among 290,000;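 active = inhibition above the screen-wide mean plus 3 SD, computed separately per campaign, cut at about 16% in these data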;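 also: inhibitors lower the luminescence because luciferase stays unfolded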
TWEAK Fn14 block: TWEAK-Fn14 signaling inhibition | TWEAK-stimulated Fn14 reporter cells, luciferase luminescence, 8 h | inhibition, % at 10 µM | hit rate 2% among 360,000 | AID 1159606; in the data active = inhibition above about 50%
EBV LMP1 NFkB: reduces LMP1-driven NF-kappaB luciferase signal | AID 504558 | LMP1-induced NF-kappaB luciferase reporter cells, luminescence | hit rate 0.69% among 350,000 | inhibition, % at 12.5 µM; in the data active = inhibition above about 41%
LGR2 antag: inhibitors of bursicon-induced Drosophila LGR2 receptor cAMP signaling; HEK293 LGR2, CRE-luciferase, bursicon-stimulated, 4 h; inhibition, % at 9.99 µM; hit rate 0.35% among 380,000;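 active = drop in luminescence signal, shown as inhibition above about 50% in the replicate tests, limit read from the data, passing the limit was not always enough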;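 also: agonist challenge used bursicon conditioned medium at about half maximal strength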
aDG glyco act: increases alpha dystroglycan glycosylation; hit rate 0.22% among 360,000; Pro5-aDG cells, alpha-DG glycosylation AlphaScreen (IIH6); 0% Pro5, 100% B10-LARGE cell signal; activation, % at 10 µM;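 active = activation of at least 8% versus controls, or a plate z-score of at least 8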;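 also: Pro5 are CHO cells carrying HIG-tagged alpha-DG that lacks glycosylation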
Of the large screens only hits and unclear results are named; the others gave an inactive call; ! = a repeat was not active.

CN(C)C=NC(=O)c1[nH]c2ccc(Cl)cc2c1-c1ccccc1	TWEAK Fn14 block 69
CN(C(=O)c1cccc(NC(=O)Cc2ccc(NC(=O)C3CCCN(C(=O)CCc4ccccc4)C3)cc2)c1)C1CCCCC1 (configuration not stated)	TROY NFkB inh 62, TWEAK Fn14 block 89 (no result: HSP90 refold inh)
Cc1ccc(C(=O)N/N=C(/CC(=O)c2cccs2)C(F)(F)F)cc1	TROY NFkB inh 52.8
Fc1cccc(Cl)c1/C=N/Nc1c(Cl)cncc1Cl	TWEAK Fn14 block 53.5
Cc1cccc(C(=O)NC(=S)Nc2ccc(S(=O)(=O)N3CCCCC3)cc2)c1	TWEAK Fn14 block 51 (no result: LGR2 antag)
c1ccc(-c2cnc(-c3ccccc3)nn2)cc1	LGR2 antag 74 (no result: HSP90 refold inh)
Cc1ccc(C(=O)Nc2ccccc2C(=O)NCc2ccco2)cc1S(=O)(=O)N1CCCCC1	TWEAK Fn14 block 52 (no result: LGR2 antag)
C[C@@H]1CN([C@H](C)CO)C(=O)c2cccc(NS(=O)(=O)c3ccccc3)c2O[C@@H]1CN(C)C(=O)NC1CCCCC1	none (no result: TROY NFkB inh, HSP90 refold inh, TWEAK Fn14 block, EBV LMP1 NFkB, aDG glyco act)
COCC(C)n1c(C)cc(C(=O)COC(=O)c2cccn2C)c1C (configuration not stated)	TROY NFkB inh 81.8, TWEAK Fn14 block 93.5, EBV LMP1 NFkB inconclusive (no result: HSP90 refold inh, LGR2 antag)
Cc1ccc(C(=O)Nc2cccc(C(F)(F)F)c2)cc1NC(=O)c1nccn1C	none (no result: HSP90 refold inh)
Cc1cc(OCC(=O)Nc2cnn(CCCC(=O)O)c2)ccc1Cl	EBV LMP1 NFkB 59.0
CC(C)c1ccc(/C=C(\c2nc3ccccc3[nH]2)S(=O)(=O)c2ccccc2)cc1	TWEAK Fn14 block 94, LGR2 antag 59
COc1cc(NC(=O)c2cc(-c3ccccc3)nc3c2cnn3C(C)C)cc(OC)c1OC	TWEAK Fn14 block 55 (no result: HSP90 refold inh, LGR2 antag)
Cc1ccc(-c2ccc3c(c2)O[C@H](CN(C)C(=O)CC2CC2)[C@H](C)CN([C@H](C)CO)S3(=O)=O)cc1	none (no result: TROY NFkB inh, HSP90 refold inh, TWEAK Fn14 block, EBV LMP1 NFkB, aDG glyco act)
Cc1cc(C)c(O)c(C(=O)CC2CC(=O)NC(=O)C2)c1	LGR2 antag 65 (no result: TROY NFkB inh, HSP90 refold inh, TWEAK Fn14 block, EBV LMP1 NFkB, aDG glyco act)
C[C@@H]1CN([C@@H](C)CO)S(=O)(=O)c2ccc(C#CC3CC3)cc2O[C@H]1CN(C)C	none (no result: TROY NFkB inh, HSP90 refold inh, TWEAK Fn14 block, EBV LMP1 NFkB, aDG glyco act)
C[C@@H]1CN([C@@H](C)CO)C(=O)c2cccc(NC(=O)c3ccncc3)c2O[C@@H]1CN(C)S(=O)(=O)c1ccc(F)cc1	none (no result: TROY NFkB inh, HSP90 refold inh, TWEAK Fn14 block, EBV LMP1 NFkB, aDG glyco act)
COc1ccc(C(=O)NCCC2=CCCCC2)cc1OC	none (no result: LGR2 antag)
CC1Oc2ccccc2C=C1/C=N/NC(=O)[C@@H](C)NC(=O)OC(C)(C)C (some centres not stated)	TROY NFkB inh 66
C[C@@H]1CN([C@@H](C)CO)C(=O)c2cccc(NC(=O)c3ccncc3)c2O[C@@H]1CN(C)C(=O)NC1CCCCC1	none (no result: TROY NFkB inh, HSP90 refold inh, TWEAK Fn14 block, EBV LMP1 NFkB, aDG glyco act)
Cn1c(N=NC(=O)c2ccccc2)c(O)c2ccccc21	TWEAK Fn14 block 69, LGR2 antag inconclusive
CCCCCCCCCCCCCCCC[n+]1ccccc1	TROY NFkB inh 52!, TWEAK Fn14 block 77!, LGR2 antag 61! (no result: HSP90 refold inh)
CN(C)C(=S)c1ccc(N(C)C)cc1	none
CCc1c2c(nc3ccc(OC(=O)N4CCC(N5CCCCC5)CC4)cc13)-c1cc3c(c(=O)n1C2)COC(=O)[C@]3(O)CC	TROY NFkB inh 56.7, EBV LMP1 NFkB 72.4, LGR2 antag inconclusive (no result: HSP90 refold inh)
O=C(c1ccccc1)N1CC2(C1)[C@@H](c1ccccc1)[C@@H](CO)N2CC1CC1	none (no result: TROY NFkB inh, HSP90 refold inh, TWEAK Fn14 block, EBV LMP1 NFkB, aDG glyco act)
COc1cccc(C(C[N+](=O)[O-])c2c(C)[nH]n(-c3ccccc3)c2=O)c1 (configuration not stated)	HSP90 refold inh 42
CCC(C)NC(=O)CSc1nnc(-c2c[nH]c3ccccc23)o1 (configuration not stated)	HSP90 refold inh 17
CCNC(=O)C[C@@H]1CC[C@@H]2[C@H](COC[C@@H](O)CN2Cc2ccncc2)O1	none (no result: TROY NFkB inh, HSP90 refold inh, TWEAK Fn14 block, EBV LMP1 NFkB, aDG glyco act)
CCCCCCCCCCCCCCCC[n+]1ccc(C(N)=O)cc1	none
O=S(=O)(N=C1C=CC(=NS(=O)(=O)c2ccccc2)c2ccccc21)c1ccccc1	none (no result: HSP90 refold inh)
CCN(CC(=O)Nc1ccc(NC(C)=O)cc1)C(=O)c1ccc(COc2ccccc2)o1	none (no result: HSP90 refold inh)
CCCc1nc([N+](=O)[O-])c(S(=O)(=O)c2ccccc2)n1CC(C)C	TWEAK Fn14 block 83
Cc1ccc(Cc2c(-c3ccco3)nc3c4ccccc4ccn23)cc1	TWEAK Fn14 block 81 (no result: HSP90 refold inh, EBV LMP1 NFkB)
NS(=O)(=O)c1cccc(NC(=O)c2ccccc2NS(=O)(=O)c2ccc(F)cc2)c1	none
Cc1cnc(C(=O)OC(C)C(=O)Nc2ccc(Oc3ccccc3)cc2)cn1 (configuration not stated)	EBV LMP1 NFkB 71 (no result: HSP90 refold inh)
CC(=O)Nc1cccc(-c2csc(C(C)(O)c3cccc(F)c3)n2)c1 (configuration not stated)	none (no result: HSP90 refold inh, EBV LMP1 NFkB)
CCOC(=O)c1sc(NC(=O)Nc2ccccc2Cl)cc1C	TROY NFkB inh 69, TWEAK Fn14 block 70
CO[C@@H]1CN(C)C(=O)c2cc(NC(=O)C3CCOCC3)ccc2OC[C@@H](C)N(C(=O)Nc2ccc(C(F)(F)F)cc2)C[C@H]1C	none (no result: TROY NFkB inh, HSP90 refold inh, TWEAK Fn14 block, EBV LMP1 NFkB, aDG glyco act)
N#C/C(=C\C=C\c1ccccc1[N+](=O)[O-])C(=O)NCc1ccccc1	TWEAK Fn14 block 87.8
O=C(O)c1cccc(NC(=O)c2ccc3c(c2)C(=O)N(CC2CCCO2)C3=O)c1 (configuration not stated)	HSP90 refold inh 17 (no result: LGR2 antag)
OCCN(CCO)c1cc2c3ccccc3ccc2c2ccccc12	TROY NFkB inh 51.5, TWEAK Fn14 block 99.2, LGR2 antag 84.9 (no result: HSP90 refold inh)
Cc1ccc2[nH]c(=S)cc(C)c2c1	none (no result: LGR2 antag)
COCCn1c(SCC(=O)N2CCc3ccccc32)nc2c(c1=O)SC(C)C2 (configuration not stated)	EBV LMP1 NFkB 89 (no result: HSP90 refold inh)
C[C@@H]1CN([C@H](C)CO)C(=O)c2cc(-c3ccccc3F)cnc2O[C@@H]1CN(C)Cc1cccc(F)c1	none (no result: TROY NFkB inh, HSP90 refold inh, TWEAK Fn14 block, EBV LMP1 NFkB, aDG glyco act)
CC(C)NC(=O)Nc1ccc2c(c1)C(=O)N(C)[C@H]1CC[C@@H](CC(=O)NCC3CCCCC3)O[C@H]1CO2	none (no result: TROY NFkB inh, HSP90 refold inh, TWEAK Fn14 block, EBV LMP1 NFkB, aDG glyco act)
O=C(Nc1ccccc1F)N1CC(=O)N2[C@H](CO)[C@H](c3ccc(-c4cccnc4)cc3)[C@@H]2C1	none (no result: TROY NFkB inh, HSP90 refold inh, TWEAK Fn14 block, EBV LMP1 NFkB, aDG glyco act)
CCOCCCNC(=O)C(NC(=O)CNC(C)=O)c1ccc(C)cc1 (configuration not stated)	TWEAK Fn14 block 73 (no result: LGR2 antag)
COCC#Cc1cnc2c(c1)C(=O)N([C@@H](C)CO)C[C@H](C)[C@@H](CN(C)C(=O)c1cnccn1)O2	none (no result: TROY NFkB inh, HSP90 refold inh, TWEAK Fn14 block, EBV LMP1 NFkB, aDG glyco act)
CCCCCCc1cc2cc(C(=O)Nc3ccc(OC)cc3)c(=O)oc2cc1O	none
CCOC(=O)CCSc1nc(C)c2cc(OC)ccc2n1	none (no result: LGR2 antag)
COc1ccc(C(=O)N2CCC(C(=O)Nc3ccc4c(c3)OCCO4)CC2)cc1	TWEAK Fn14 block 79.3 (no result: LGR2 antag)
